Compound activity deposited in PubChem BioAssay by National Center for Advancing Translational Sciences (NCATS).
NS1 function inh = blocks influenza NS1 protein function; Potency, µM (titrated, usually from 46.1 µM), inactives show at the top dose activity, positive = more growth; 270,000 tested, 0.4% active; AID 2326; calls by dose curve; also: potency is read from the fitted curve at half-maximal effect; actives are rising curves; nearly all actives have a fitted effect of over 50% in size
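A cell-based growth assay was used: compounds that relieve NS1-induced slow growth of budding yeast raise OD600. Assay medium was yeast nitrogen base with ammonium sulphate and -URA supplement, pH 6.0, with 2% galactose.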
Pf growth 96h = P. falciparum growth inhibition at 96 hour, primary screen for plastid delayed-death inhibitors. P. falciparum luciferase reporter growth, 96 h. Potency, µM (doses to about 28.7 µM), for the others: at the highest dose activity change, negative = inhibition, hits mostly inhibitors. 320,000 tested, 6.9% active; also: potency is read from the fitted curve at half-maximal effect; % is scaled to controls: 0 for no effect and ±100 for the full control effect
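Delayed-death screen, second-generation endpoint: infected erythrocytes, 2% hematocrit, 0.05% parasitemia final; 96 hours at 37 C, 5% CO2; luciferase detection reagent; luminescence decrease equals reduced growth.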
CHX counter = affects cycloheximide protein synthesis inhibition readout, counter-screen. max response, %. 300,000 tested, 12% active. AID 2314. cell reporter, cycloheximide protein synthesis inhibition counterscreen; in the data active = max response mostly above about 13%, no sharp cut-off; inactive = mostly below about 14%; also: read at 38.3 µM for the half of the compounds with a filed dose; 0% is about no effect
Shiga toxin inh = inhibitors of Shiga toxin in Vero cells; Vero cells, Shiga toxin protein synthesis inhibition reporter; inhibition, % at 38.7 µM; 290,000 tested, 9.2% active; AID 2315; in the data active = inhibition mostly above about 28%, no sharp cut-off; inactive = mostly below about 43%; also: 0% is about no effect
Pf growth 48h = inhibits P. falciparum growth in the first generation, 48 h; P. falciparum luciferase growth in erythrocytes, 48 h; Potency, µM (titrated, usually from 28.7 µM), without a hit: top-dose activity change, negative = inhibition, hits mostly inhibitors; 310,000 tested, 5.9% active; AID 504832; also: potency is read from the fitted curve at half-maximal effect; % is scaled to controls: 0 for no effect and ±100 for the full control effect
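Here the parasites carry a stable luciferase gene and grow inside erythrocytes in Albumax-based RPMI medium with compound for one erythrocytic cycle. Activity is scored as loss of luminescent signal.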
Active calls of the source: *. Shown are actives, neighbours in structure and some others; about 21% of the full set was active somewhere. Unless noted, calls follow the shape of the dose curve; as a rule, active = well fitted inhibition curve with a large enough effect; inconclusive = small, poorly fitted or top-dose-only effect, or another doubt; inactive = no such curve, though single readings can be large or run the other way.

What do the screens show for `O=C(N/N=C/c1ccc[nH]1)c1ccccc1OCc1ccccc1Cl`?
Pf growth 96h: inconclusive; CHX counter: 15*; Shiga toxin inh: 11; Pf growth 48h: -17%

How did Cc1cc(C)c(NC(=O)CN2C(=O)NC3(CCCc4ccccc43)C2=O)c(Cl)c1 (stereo not drawn) do in these assays?
Pf growth 96h: -27%; Pf growth 48h: inconclusive

Results for CC[N+](C)(C)CCN(Cc1ccc(Cl)cc1)c1ccccn1 ?
NS1 function inh: 5%; Pf growth 96h: 2.6µM*; CHX counter: -4; Shiga toxin inh: -20

What do the screens show for `O=C(CN1C(=O)/C(=C\c2ccccc2Br)Oc2ccccc21)NCCCN1CCOCC1`?
NS1 function inh: -1%; Pf growth 96h: 2.3µM*; CHX counter: -5; Shiga toxin inh: -3; Pf growth 48h: -4%

How did COc1cc(OC)cc(C(=O)Oc2c(CN3CCOCC3)cc(Cl)c3cccnc23)c1 do in these assays?
NS1 function inh: -3%; Pf growth 96h: 0.93µM*; CHX counter: 8.0*; Shiga toxin inh: 35; Pf growth 48h: 1.5µM*

Results for CCOc1ccc(CCNC(=O)Cc2ccc(NC(=O)C3=C(C)OCCS3)cc2)cc1 ?
NS1 function inh: 12%; Pf growth 96h: -38%; CHX counter: 21; Shiga toxin inh: 47*; Pf growth 48h: 24%

What do the screens show for `Cc1c(CCO)c(=O)[nH]n1S(=O)(=O)c1ccc([N+](=O)[O-])cc1`?
NS1 function inh: 8%; Pf growth 96h: 82%; CHX counter: -4; Shiga toxin inh: -7; Pf growth 48h: 3%

What do the screens show for `Cc1ccc(-c2nnc(N3CCC(C)CC3)c3ccccc23)cc1`?
Pf growth 96h: inconclusive; CHX counter: 10; Shiga toxin inh: 16; Pf growth 48h: inconclusive

How did Cc1ccc(N=Nc2c(O)ccc3cc(S(=O)(=O)O)ccc23)cc1 do in these assays?
NS1 function inh: -3%

What do the screens show for `Fc1ccc(CN2CCN(c3ncnc4scc(-c5ccccc5)c34)CC2)cc1`?
NS1 function inh: -8%; Pf growth 96h: 10µM*; CHX counter: -3; Shiga toxin inh: -4; Pf growth 48h: inconclusive

What do the screens show for `Cc1ccc(C(=O)N/C(=C\c2ccco2)C(=O)NCCCn2ccnc2)cc1C`?
NS1 function inh: inconclusive; Pf growth 96h: -1%; CHX counter: 4; Shiga toxin inh: 13; Pf growth 48h: -9%

Results for CCCCOC(=O)C(C)Oc1ccc(=O)n(-c2ccccc2)n1 (stereo not drawn) ?
NS1 function inh: -5%; Pf growth 96h: inconclusive; CHX counter: -3; Shiga toxin inh: 15

How did CN1CCNC(=O)C1CC(=O)NCCc1ccccc1F (stereo not drawn) do in these assays?
NS1 function inh: 2%; Pf growth 96h: 13µM*; CHX counter: -2; Shiga toxin inh: 13; Pf growth 48h: 43%

How did CN(CC(=O)Nc1cc(S(=O)(=O)N2CCCCCC2)ccc1Cl)Cc1ccc2c(c1)OCO2 do in these assays?
Pf growth 96h: inconclusive; Pf growth 48h: 12µM*

What do the screens show for `Cc1cc(-c2cc(C)c(O)c(C(C)(C)C)c2)cc(C(C)(C)C)c1O`?
NS1 function inh: -31%

Results for Cc1ccc(S(=O)(=O)Nc2cccc3ccc(C)nc23)cc1 ?
CHX counter: 6; Shiga toxin inh: -7

How did Cc1ccc(NC(=O)CCC(=O)c2ccc(Cl)s2)nc1 do in these assays?
Pf growth 96h: 21%; Pf growth 48h: 22%

How did Cc1nc2c3cnn(-c4ccccc4)c3ncn2n1 do in these assays?
NS1 function inh: 8%; Pf growth 96h: inconclusive; CHX counter: 21*; Shiga toxin inh: 34*; Pf growth 48h: inconclusive

How did Cc1c(C(=O)N/N=C/c2ccc(-c3ccccc3[N+](=O)[O-])o2)sc(N)c1C#N do in these assays?
NS1 function inh: -18%; Pf growth 96h: inconclusive; CHX counter: 18*; Shiga toxin inh: -6; Pf growth 48h: 26%
